Assay results as given in PubChem BioAssay (NCATS).
Records with an inconclusive call do not appear. A call without a number means that no potency is given here. Calls of active or inactive are those of the source. The call rests on the fitted dose curve; in most records, active means well fitted inhibition curve with a large enough effect; inconclusive means small, poorly fitted or top-dose-only effect; inactive means flat fitted curve, though single readings scatter.

System: Zika virus NS2B-NS3 protease
Experiment: Primary screen GU AMC qHTS for Zika virus inhibitors (AID 1347154); further: nearly all actives have a fitted effect of over 70% in size
Details: Zika NS2B-NS3 unlinked protease, AMC fluorogenic substrate; series mostly up to 54.1 µM
Procedure, shortened: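 Fluorogenic AMC-substrate cleavage by noncovalent NS2B-NS3 protease complex (25 nM, pH 8.0 Tris buffer with Tween 20) followed for 15 minutes at room temperature (~20% conversion). Percent inhibition from ex340/em450 signal change, fitted by 4-parameter Hill equation.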
Potency means the concentration at half of the fitted maximal effect.

Row | SMILES | Potency
1 | Cc1[nH]c2ccccc2c1CCNCc1ccc(C=CC(=O)NO)cc1 | inactive
2 | CN1CCN(Cc2ccc(NC(=O)Nc3ccc(Oc4cc(NC(=O)C5CC5)ncn4)cc3)cc2C(F)(F)F)CC1 | inactive
3 | COc1c(OCCCN2CCOCC2)ccc2c3n(c(=NC(=O)c4cnc(N)nc4)nc12)CCN3 | inactive
4 | CN(C)CC(C)(C)CNc1nn2c(-c3ccccc3)nnc2cc1C1CCC1 | inactive
5 | COc1cccc2c(NCc3ccccc3)nc(-n3c(N)nc4ccccc43)nc12 | inactive
6 | Cc1nc2ccc(CN(C)c3ccc(C(=O)N[C@@H](CCC(=O)O)C(=O)O)s3)cc2c(=O)[nH]1 | inactive
7 | CN(c1ncccc1CNc1nc(Nc2ccc3c(c2)CC(=O)N3)ncc1C(F)(F)F)S(C)(=O)=O | inactive
8 | CNC(=O)c1nn(C)c2c1C(C)(C)Cc1cnc(Nc3ccc(N4CCN(C)CC4)cc3)nc1-2 | inactive
9 | Cc1cc(Nc2cc(N3CCN(C)CC3)nc(Sc3ccc(NC(=O)C4CC4)cc3)n2)n[nH]1 | inactive
10 | O=C(C=Cc1cccc(S(=O)(=O)Nc2ccccc2)c1)NO | inactive
11 | Cc1ccc(-c2ncn(-c3ccc(Nc4nccc(-c5cccc(N6CCOCC6)c5)n4)cc3)n2)cn1 | inactive
12 | Cc1nc2cnc3ccc(C#Cc4cccnc4)cc3c2n1-c1ccc(C(C)(C)C#N)cc1 | inactive
13 | Cc1cn2c(-c3cn[nH]c3)cnc2c(Nc2ccc(C(=O)N3CCNCC3)cc2F)n1 | inactive
14 | OCCCNc1cc(-c2ccnc(Nc3cccc(Cl)c3)n2)ccn1 | inactive
15 | C[C@@H](Oc1cc(-c2cnn(C3CCNCC3)c2)cnc1N)c1c(Cl)ccc(F)c1Cl | inactive
16 | CN1CCN(c2cc(C(=O)Nc3ccc4c(c3)-c3c(c(C(N)=O)nn3-c3ccc(F)cc3)CC4)c(Cl)cn2)CC1 | inactive
17 | CNC(=O)c1ccccc1Nc1nc(Nc2ccc(N3CCOCC3)cc2OC)ncc1Cl | inactive

Row | SMILES | Potency
18 | CNC(=O)c1c(F)cccc1Nc1nc(Nc2cc3c(cc2OC)CCN3C(=O)CN(C)C)nc2[nH]ccc12 | inactive
19 | COc1cc2c(Oc3ccc(NC(=O)C4(C(=O)Nc5ccc(F)cc5)CC4)cc3F)ccnc2cc1OCCCN1CCOCC1 | inactive
20 | O=C(C=Cc1cccnc1)NCCCCC1CCN(C(=O)c2ccccc2)CC1 | inactive
21 | Cc1ccc(C(=O)Nc2ccc(CN3CCN(C)CC3)c(C(F)(F)F)c2)cc1C#Cc1cnc2cccnn12 | 34.1 µM (active)
22 | CN(C)Cc1c(C(=O)NCCOc2ccc(C(=O)NO)cc2)oc2ccccc12 | inactive
23 | CC[C@@H]1C(=O)N(C)c2cnc(Nc3ccc(C(=O)NC4CCN(C)CC4)cc3OC)nc2N1C1CCCC1 | inactive
24 | Cc1cn(-c2cc(NC(=O)c3ccc(C)c(Nc4nccc(-c5cccnc5)n4)c3)cc(C(F)(F)F)c2)cn1 | inactive
25 | CCc1c2c(nc3ccc(O)cc13)-c1cc3c(c(=O)n1C2)COC(=O)[C@]3(O)CC | inactive
26 | COc1ccc(-c2cc3c(C)nc(N)nc3n(C3CCC(OCCO)CC3)c2=O)cn1 (centres undefined) | inactive
27 | COc1cccc(-c2ccc(NC(=O)C3=C(C(=O)O)CCC3)c(F)c2)c1 | inactive
28 | C[C@@H](Oc1cc(-n2cnc3ccc(CN4CCN(C)CC4)cc32)sc1C(N)=O)c1ccccc1C(F)(F)F | inactive
29 | CC(C)(C)c1cnc(CSc2cnc(NC(=O)C3CCNCC3)s2)o1 | inactive
30 | CN1CC[C@@H](c2c(O)cc(O)c3c(=O)cc(-c4ccccc4Cl)oc23)[C@@H](O)C1 | inactive
31 | CC(C)c1cnn2c(NCc3ccccc3)cc(N[C@@H](CO)[C@H](O)CO)nc12 | inactive
32 | Cc1ccc(C(N)=O)cc1Nc1nccc(-c2cn(C(C)C)c3cnccc23)n1 | inactive
33 | Nc1ncnc2c1c(-c1cnc3[nH]ccc3c1)nn2C1CCCC1 | inactive
34 | C=CC(=O)Nc1cccc(Oc2nc(Nc3ccc(N4CCN(C)CC4)cc3)ncc2Cl)c1 | inactive
